Activity calls are given as the source filed them. How the source made its calls: active means hit-call score of the fitted dose curve at least 0.9, where 1 is the maximum; inactive means score below 0.9.
What was measured:
[1] = ATG_CRE_CIS: Attagene CIS-FACTORIAL HepG2 Assay for human cAMP Responsive Element (CRE) binding protein 3 (AID 2282926); conditions: HepG2 CRE cis-reporter, Attagene multiplexed mRNA; actives raise or lower the signal
Procedure, shortened: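 Endogenous CRE-binding activity in HepG2 is reported through a cis-regulated transfected reporter. Following a day of exposure, mRNA levels are determined by reverse transcription PCR and fluorescent fragment analysis; fits run in both directions versus DMSO.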

[2] = target: CCAAT/enhancer-binding protein beta (Homo sapiens) (UniProt P17676); experiment: ATG_C_EBP_CIS: Attagene CIS-FACTORIAL HepG2 Assay for human CCAAT/Enhancer Binding Protein (C/EBP) beta (AID 2282927); conditions: HepG2 Attagene cis-factorial transcription factor reporter; actives raise or lower the signal
Procedure, shortened: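 HepG2, transient MRTU transfection, 24 h treatment. RT-PCR plus CE fluorescence; DMSO negative control, bidirectional fit.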

[3] = ATG_CMV_CIS: Attagene CIS-FACTORIAL HepG2 Assay for human CMV (Internal Marker) (AID 2282928); conditions: HepG2 CMV promoter reporter, transcription factor profiling; actives raise or lower the signal;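 further: endpoint acts as a background internal control marker rather than a target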
Procedure, shortened: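 CMV internal-marker background readout in transiently transfected HepG2 cells bearing cis-regulated reporter units. Reporter mRNA is measured 24 h after dosing by RT-PCR and capillary electrophoresis, with bidirectional fitting against DMSO.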

[4] = ATG_DR4_LXR_CIS: Attagene CIS-FACTORIAL HepG2 Assay for human Liver X Receptor (LXR), DR4 submotif (AID 2282929); conditions: HepG2 Attagene DR4 cis-reporter, mRNA transcription; actives raise or lower the signal
Procedure, shortened: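 After transient transfection with multiplexed cis-promoter reporter units, HepG2 cells received test chemicals for 24 h. Reporter mRNA induction, detected by fluorescence after RT-PCR and capillary electrophoresis, was scored relative to DMSO.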

[5] = target: Aryl hydrocarbon receptor (Homo sapiens) (UniProt P35869); experiment: ATG_Ahr_CIS: Attagene CIS-FACTORIAL HepG2 Assay for human Aryl Hydrocarbon Receptor (Ahr) (AID 2282930); conditions: HepG2 AhR cis-factorial reporter transcription; actives raise or lower the signal
Procedure, shortened: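 Endogenous factor activity is tracked through cis-promoter reporter units transfected into HepG2 cells. Transcript levels at 24 h are read by fluorescent RT-PCR and capillary electrophoresis, with activity in either direction scored relative to DMSO.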

[6] = ATG_AP_1_CIS: Attagene CIS-FACTORIAL HepG2 Assay for human Activator Protein 1 (AP-1) (AID 2282931); conditions: HepG2 Attagene cis-factorial AP-1 reporter mRNA; actives raise or lower the signal
Procedure, shortened: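 After 24 h incubation with test chemical, RNA from transfected HepG2 cells was reverse-transcribed, amplified, fluorescently labelled and digested before capillary electrophoresis. Reporters were driven by cis-regulatory promoters; activity fitted bidirectionally versus DMSO.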

[7] = ATG_AP_2_CIS: Attagene CIS-FACTORIAL HepG2 Assay for human Activator Protein 2 (AP-2) (AID 2282932); conditions: HepG2 AP-2 cis-reporter, Attagene transcription factor profiling; actives raise or lower the signal
Procedure, shortened: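 HepG2 cells transiently transfected with cis-element reporter units and exposed for 24 h. Reporter mRNA measured by RT-PCR, FAM labelling, HpaI digestion and capillary electrophoresis. Changes in either direction fitted relative to DMSO.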

[8] = ATG_BRE_CIS: Attagene CIS-FACTORIAL HepG2 Assay for human Bone Morphogenetic Protein (BMP) Response Element (BRE) (AID 2282933); conditions: HepG2 BMP response element reporter, Attagene transcription factor profiling; actives raise or lower the signal
Procedure, shortened: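 Endogenous transcription factor activity at a BMP response element was monitored in transfected HepG2 cells 24 h after dosing. Fluorescent RT-PCR products were resolved by capillary electrophoresis, and activity was fitted in both directions versus DMSO.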

[9] = target: Retinoic acid receptor alpha (Homo sapiens) (UniProt P10276); experiment: ATG_DR5_RAR_CIS: Attagene CIS-FACTORIAL HepG2 Assay for human Retinoic Acid Receptor Alpha (RARE), DR5 submotif (AID 2282934); conditions: HepG2 Attagene cis-factorial RARE DR5 reporter, mRNA; actives raise or lower the signal
Procedure, shortened: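 After 24 h of chemical exposure, transiently transfected HepG2 cells were lysed for total RNA; the DR5-regulated reporter transcript was quantified via RT-PCR and capillary electrophoresis, with activity fitted bidirectionally against DMSO.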

[10] = target: Transcription factor E2F1 (Homo sapiens) (UniProt Q01094); experiment: ATG_E2F_CIS: Attagene CIS-FACTORIAL HepG2 Assay for human E2F Transcription Factor 1 (AID 2282935); conditions: HepG2 Attagene cis-reporter, E2F reporter RNA transcripts; actives raise or lower the signal
Procedure, shortened: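 Endogenous E2F1 activity read through cis-promoter reporter units transfected into HepG2. After 24 h compound treatment, reporter mRNA measured by RT-PCR, HpaI digestion and capillary electrophoresis. Bidirectional fit versus DMSO.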

[11] = ATG_E_Box_CIS: Attagene CIS-FACTORIAL HepG2 Assay for human Enhancer Box (E-box) (AID 2282936); conditions: HepG2 E-box cis-reporter transcription, actives raise or lower the signal
Procedure, shortened: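 HepG2 cells transiently transfected with multiplexed cis-element reporter units, dosed 24 h; reporter mRNA quantified by RT-PCR, 6-FAM labelling, HpaI digestion and capillary electrophoresis. E-box (USF1) signal fitted bidirectionally vs DMSO.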

[12] = ATG_M_61_CIS: Attagene CIS-FACTORIAL HepG2 Assay for M61 Transcription Factor (Internal Marker) (AID 2282937); conditions: HepG2 Attagene CIS-FACTORIAL M61 internal marker reporter; actives raise or lower the signal
Procedure, shortened: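 Using transiently transfected HepG2 liver cells, reporter transcript levels were assessed 24 h post-dosing by RT-PCR and capillary electrophoresis. Changes in either direction were fitted relative to DMSO controls.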

[13] = ATG_EGR_CIS: Attagene CIS-FACTORIAL HepG2 Assay for human Early Growth Response 1 (EGR1) (AID 2282938); conditions: HepG2 Attagene CIS-FACTORIAL EGR reporter mRNA; actives raise or lower the signal
Procedure, shortened: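 Fluorescent capillary-electrophoresis signal of reporter cDNA fragments serves as read-out. HepG2 cells bear transiently transfected cis-promoter reporter units and are exposed 24 h; gain- or loss-of-signal is fitted against DMSO.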

[14] = ATG_M_19_CIS: Attagene CIS-FACTORIAL HepG2 Assay for M19 Transcription Factor (Internal Marker) (AID 2282939); conditions: HepG2 Attagene CIS-FACTORIAL M19 internal marker reporter; actives raise or lower the signal
Procedure, shortened: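 Background-control endpoint from a multiplexed HepG2 reporter panel. Cells carrying cis-regulated reporter constructs are treated 24 h, then reporter transcripts are amplified, fluorescently labelled and sized by capillary electrophoresis. DMSO defines baseline.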

[15] = ATG_ERE_CIS: Attagene CIS-FACTORIAL HepG2 Assay for Estrogen Response Element (ERE) (AID 2282940); conditions: HepG2 ERE cis-reporter, Attagene RNA transcript; actives raise or lower the signal
Procedure, shortened: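 Cells used were human hepatoma HepG2, transfected with multiple reporter transcription units under cis-regulatory promoters. Reporter mRNA, read 24 h post-dosing via fluorescent RT-PCR products on capillary electrophoresis, was fitted bidirectionally relative to DMSO.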

[16] = ATG_Ets_CIS: Attagene CIS-FACTORIAL HepG2 Assay for human Erythroblast Transformation Specific (ETS) (AID 2282941); conditions: HepG2 ETS cis-reporter transcription, actives raise or lower the signal
Procedure, shortened: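 HepG2 cells transfected with multiple cis-regulated reporter units measuring endogenous ETS-driven transcription, 24 h after dosing. Reporter mRNA quantified by RT-PCR with capillary electrophoresis; bidirectional fit relative to DMSO.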

[17] = target: Hepatocyte nuclear factor 3-beta (Homo sapiens) (UniProt Q9Y261); experiment: ATG_FoxA2_CIS: Attagene CIS-FACTORIAL HepG2 Assay for human Forkhead box A2 (FOXA2) (AID 2282942); conditions: HepG2 cis-reporter transcription factor activity, 24 h; actives raise or lower the signal
Procedure, shortened: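 Fluorescence signal of reporter cDNA fragments, separated by capillary electrophoresis, reflects endogenous transcription factor activity in transfected HepG2 after 24 h. Both increases and decreases fitted against DMSO.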

[18] = ATG_FoxO_CIS: Attagene CIS-FACTORIAL HepG2 Assay for human Forkhead box O (FoxO) (AID 2282943); conditions: HepG2 Attagene cis-reporter, FoxO element, mRNA; actives raise or lower the signal
Procedure, shortened: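 Transfected HepG2 reporter cells exposed to test chemical for 24 h; reporter RNA measured by reverse transcription, PCR and fluorescent capillary electrophoresis; curves fitted for increases and decreases against DMSO.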

[19] = ATG_GATA_CIS: Attagene CIS-FACTORIAL HepG2 Assay for human GATA Binding Protein (AID 2282944); conditions: HepG2 GATA cis-element reporter, Attagene multiplex mRNA; actives raise or lower the signal
Procedure, shortened: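 Endogenous transcription factor activity was captured through cis-promoter-driven reporters in transfected HepG2 cells. After 24 h exposure, reporter transcripts were quantified by RT-PCR with fluorescent capillary electrophoresis, and responses fitted both directions against DMSO.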

[20] = APR_HepG2_NuclearSize_72hr: Apredica 72-hour HepG2 Assay for Nuclear Size (AID 2282925); conditions: high-content imaging, actives raise or lower the signal
Procedure, shortened: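 HepG2 cells dosed 72 h at 0.39–200 uM (10 concentrations, duplicate) in 0.5% v/v DMSO final. Fixed, Hoechst 33342-stained nuclei imaged; nuclear diameter measured by automated image analysis. Bidirectional fit versus DMSO.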

Measured: AC50

Retinoic acid receptor alpha (Homo sapiens), sequence (P10276 whole entry, looked up): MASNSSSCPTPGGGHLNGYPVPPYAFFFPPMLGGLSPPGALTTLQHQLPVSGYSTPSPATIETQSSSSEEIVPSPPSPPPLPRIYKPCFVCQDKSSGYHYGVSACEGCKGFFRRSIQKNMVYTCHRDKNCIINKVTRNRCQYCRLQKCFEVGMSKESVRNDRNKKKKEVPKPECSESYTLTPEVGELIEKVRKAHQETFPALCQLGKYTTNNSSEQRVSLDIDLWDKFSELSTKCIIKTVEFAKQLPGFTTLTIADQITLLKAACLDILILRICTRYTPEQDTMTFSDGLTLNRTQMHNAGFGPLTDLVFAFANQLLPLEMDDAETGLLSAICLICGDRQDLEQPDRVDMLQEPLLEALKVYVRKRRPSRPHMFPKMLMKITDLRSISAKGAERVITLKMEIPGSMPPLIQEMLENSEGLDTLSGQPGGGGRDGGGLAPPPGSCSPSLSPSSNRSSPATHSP
Transcription factor E2F1 (Homo sapiens), sequence (Q01094 whole entry, looked up): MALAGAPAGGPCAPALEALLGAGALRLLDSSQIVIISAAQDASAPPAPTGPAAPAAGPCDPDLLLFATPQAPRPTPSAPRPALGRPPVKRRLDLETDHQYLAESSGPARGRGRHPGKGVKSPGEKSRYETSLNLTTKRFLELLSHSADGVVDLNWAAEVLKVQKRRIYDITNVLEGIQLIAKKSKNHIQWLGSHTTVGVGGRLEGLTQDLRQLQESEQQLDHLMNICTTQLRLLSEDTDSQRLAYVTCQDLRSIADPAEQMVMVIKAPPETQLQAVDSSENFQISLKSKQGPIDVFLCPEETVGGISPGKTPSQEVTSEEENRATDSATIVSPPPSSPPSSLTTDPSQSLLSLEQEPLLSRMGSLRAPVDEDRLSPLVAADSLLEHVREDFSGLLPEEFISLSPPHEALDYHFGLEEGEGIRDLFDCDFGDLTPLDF
Aryl hydrocarbon receptor (Homo sapiens), sequence (P35869 whole entry, looked up): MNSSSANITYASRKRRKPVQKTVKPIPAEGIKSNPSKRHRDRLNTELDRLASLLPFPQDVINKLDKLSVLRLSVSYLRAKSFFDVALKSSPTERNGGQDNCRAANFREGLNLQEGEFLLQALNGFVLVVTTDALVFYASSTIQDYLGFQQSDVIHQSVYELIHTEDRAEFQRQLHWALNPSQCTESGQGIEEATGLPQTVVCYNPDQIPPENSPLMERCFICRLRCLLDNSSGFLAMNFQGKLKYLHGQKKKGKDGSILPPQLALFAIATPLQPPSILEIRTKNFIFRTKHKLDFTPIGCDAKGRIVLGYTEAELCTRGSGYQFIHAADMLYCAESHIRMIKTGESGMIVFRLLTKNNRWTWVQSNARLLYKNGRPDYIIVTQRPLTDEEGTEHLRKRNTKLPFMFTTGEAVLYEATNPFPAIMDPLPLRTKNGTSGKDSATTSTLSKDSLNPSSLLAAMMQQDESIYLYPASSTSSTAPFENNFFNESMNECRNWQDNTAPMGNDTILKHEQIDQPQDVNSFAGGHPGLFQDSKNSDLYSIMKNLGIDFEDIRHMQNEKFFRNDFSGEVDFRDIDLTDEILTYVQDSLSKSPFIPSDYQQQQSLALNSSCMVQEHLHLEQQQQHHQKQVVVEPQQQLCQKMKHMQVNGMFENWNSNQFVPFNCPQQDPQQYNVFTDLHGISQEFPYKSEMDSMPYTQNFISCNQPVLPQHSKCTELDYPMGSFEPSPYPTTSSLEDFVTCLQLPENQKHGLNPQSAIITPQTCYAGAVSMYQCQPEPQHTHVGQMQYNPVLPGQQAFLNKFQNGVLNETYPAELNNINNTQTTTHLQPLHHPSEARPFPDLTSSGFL
Hepatocyte nuclear factor 3-beta (Homo sapiens), sequence (Q9Y261 whole entry, looked up, the tested form may be a part): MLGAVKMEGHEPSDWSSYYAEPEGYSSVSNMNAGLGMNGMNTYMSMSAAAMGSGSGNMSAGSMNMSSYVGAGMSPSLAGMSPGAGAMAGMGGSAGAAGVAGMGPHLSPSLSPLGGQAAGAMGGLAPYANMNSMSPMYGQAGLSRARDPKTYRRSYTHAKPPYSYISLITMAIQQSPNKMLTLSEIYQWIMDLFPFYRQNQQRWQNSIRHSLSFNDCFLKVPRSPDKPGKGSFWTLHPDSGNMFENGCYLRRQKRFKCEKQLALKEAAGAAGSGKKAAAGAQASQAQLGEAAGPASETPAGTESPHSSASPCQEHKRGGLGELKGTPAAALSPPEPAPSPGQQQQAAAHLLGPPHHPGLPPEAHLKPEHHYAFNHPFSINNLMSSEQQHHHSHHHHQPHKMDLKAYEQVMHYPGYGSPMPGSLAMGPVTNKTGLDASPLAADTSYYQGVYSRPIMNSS
CCAAT/enhancer-binding protein beta (Homo sapiens), sequence (P17676 whole entry, looked up): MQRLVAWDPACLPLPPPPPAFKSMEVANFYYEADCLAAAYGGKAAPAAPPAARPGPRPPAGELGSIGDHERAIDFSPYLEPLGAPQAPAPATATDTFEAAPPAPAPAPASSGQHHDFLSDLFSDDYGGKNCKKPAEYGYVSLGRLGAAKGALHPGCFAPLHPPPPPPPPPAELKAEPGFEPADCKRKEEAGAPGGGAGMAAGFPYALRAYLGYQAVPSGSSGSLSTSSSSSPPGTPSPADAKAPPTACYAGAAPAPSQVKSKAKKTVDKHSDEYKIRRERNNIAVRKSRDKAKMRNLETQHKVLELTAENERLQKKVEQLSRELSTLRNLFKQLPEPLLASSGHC

Cc1c(F)c(F)c(COC(=O)C2C(/C=C(\Cl)C(F)(F)F)C2(C)C)c(F)c1F (configuration not stated)
not listed: [20]
inactive: all other assays above

N#Cc1cc(Br)c(O)c(Br)c1
active: [1] 33.5 µM | [5] 50 µM | [6] 50 µM | [8] 38.9 µM | [15] 6.61 µM
not listed: [2]
inactive: all other assays above

CCCCNC(=O)n1c(NC(=O)OC)nc2ccccc21
not listed: [20]
inactive: all other assays above

— PubChem BioAssay (EPA / NIEHS)
